This is an account of results in PubChem BioAssay (NCATS).

A short description of assay [1]: qHTS assay for measurement of the activity of small molecule inhibitors on Zika virus induced Caspase-3 activity in human iPSC derived neural progenitor cells (hNPCs) (AID 1224857). Also: % of control where 0% means no effect; nearly all actives have a fitted effect of over 65% in size. Summed up: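 Caspase-3/7 induction by a 6-hour ZIKV infection was quantified with a luminescent Caspase-Glo 3/7 reagent incubated 30 minutes at room temperature. Compounds were preincubated with hNPCs for 1 hour; inhibition was calculated against uninfected and infected control wells.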
Background: Quantitative high-throughput screening tests each substance at several concentrations.

Assay [2] is described as follows: qHTS assay for measurement of the activity of small molecule inhibitors on Zika virus induced Caspase-3 activity in human astrocytoma cells (AID 1224859).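 Also: plate controls were ZIKV-infected untreated cells for no effect and uninfected cells for full effect.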 In outline: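 In SNB-19 cells plated at 250 cells/well and grown 16-20 h, compounds were applied 1 h before ZIKV (2 FFU/cell). Six hours later caspase-3/7 luminescence was recorded.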
The nature of assay [3]: qHTS assay to identify small molecule inhibitors of chordoma cells - UCH-1 (AID 1259355). Also: % is scaled to controls: 0 for no effect and ±100 for the full control effect; nearly all actives have a fitted effect of over 55% in size. Summed up: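 800 cells/well, overnight attach; compounds pinned at 15 concs, then auranofin/camptothecin/doxorubicin/rubitecan/topotecan combo added; 48hr 37 C, 5% CO2; CellTiter-Glo, 30min RT, luminescence.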
Assay [4] in a line: qHTS assay to identify small molecule inhibitors of chordoma cells - UCH-2 (AID 1259356). Also: series mostly up to about 46 µM; % is scaled to controls: 0 for no effect and ±100 for the full control effect.
A short description of assay [5]: P-glycoprotein substrates identified in KB-8-5-11 adenocarcinoma cell line, qHTS therapeutic library screen (AID 1346987). Also: nearly all actives have a fitted effect of over 65% in size. Also: potency is read from the fitted curve at half-maximal effect. Summed up:
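Human cervical adenocarcinoma KB-8-5-11 cells, selected in colchicine to over-express P-gp and assayed without it, were exposed for 72 h to titrated compounds. An ATP-based luminescent viability signal gave AC50.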

Values joined by “and” are separate entries in the source; they are usually repeats but may differ in a detail not shown here. Equal values may be shown once. A number with no mark means an inactive call. Results filed as inconclusive are left out. Active and inactive are the calls of the source. Calls follow the shape of the dose curve; as a rule, active = well fitted curve in the direction sought with a large enough effect; inconclusive = small, poorly fitted or top-dose-only effect, or another doubt; inactive = no such curve, though single readings can be large; an effect the other way counts as inactive or inconclusive.

With `Cc1cc2c(cc1S(N)(=O)=O)S(=O)(=O)CCC2`, the compound was classed as inactive in assay [1], in assay [2] and in assay [4]. Besides, the Potency entry in assay [3] and in assay [5] was “inactive” each time.
For the compound `C[C@@H]1CCN(C(=O)[C@H](CCCN=C(N)N)NS(=O)(=O)c2cccc3c2NC[C@H](C)C3)[C@@H](C(=O)O)C1`, the result in assay [1], in assay [2] and in assay [4] was inactive. Moreover, the Potency entry in assay [3] and in assay [5] was “inactive” in each case.
Take `Cc1ncc(COP(=O)(O)O)c(C=O)c1O`: the call in assay [1], in assay [2] and in assay [4] was inactive. For the same compound, the Potency result in assay [3] and in assay [5] was “inactive” in each case.
For `C[C@H](N)[C@H](O)c1cccc(O)c1`, the outcome in assay [1], in assay [2] and in assay [4] was inactive. In addition, the Potency entry in assay [3] and in assay [5] was “inactive” each time.
As to `C[C@H]1O[C@@H](n2cc(F)c(=O)[nH]c2=O)[C@H](O)[C@@H]1O`, the compound was called inactive in assay [1], in assay [2] and in assay [4]. Further, the Potency entry in assay [3] and in assay [5] was “inactive” throughout.
On to `Nc1ccc(S(=O)(=O)NC(=O)c2ccccc2)cc1`, for which the compound was classed as inactive in assay [1], in assay [2] and in assay [4]. For the same compound, the Potency entry in assay [3] and in assay [5] was “inactive” in each case.
`CC[N+](CC)(CC)CCOc1ccc(/C=C/c2ccccc2)cc1`: the call in assay [1], in assay [2] and in assay [4] was inactive. The Potency result in assay [3] and in assay [5] was “inactive” in each case.
For the compound `CCN(CC)CCSC(=O)C(c1ccccc1)c1ccccc1`, the compound was called inactive in assay [1], in assay [2] and in assay [4]. In addition, the Potency result in assay [3] and in assay [5] was “inactive” in each case.
Consider `CCOc1ccc2ccccc2c1C(=O)N[C@@H]1C(=O)N2[C@@H]1SC(C)(C)[C@@H]2C(=O)O`, for which the result in assay [1], in assay [2] and in assay [4] was inactive. For the same compound, the Potency result in assay [3] and in assay [5] was “inactive” throughout.
`CC(COc1ccccc1)NC(C)C(O)c1ccc(O)cc1` (stereo not given): the compound was called inactive in assay [1], in assay [2] and in assay [4]. Further, the Potency entry in assay [3] and in assay [5] was “inactive” in each case.
As to `COc1cc(C)c(Cc2cnc(N)nc2N)cc1OC`, the compound was called inactive in assay [1], in assay [2] and in assay [4]. Also, the Potency entry in assay [3] and in assay [5] was “inactive” throughout.
Consider `[O-][n+]1cccc(CO)c1`, for which the compound was called inactive in assay [1], in assay [2] and in assay [4]. In addition, the Potency result in assay [3] and in assay [5] was “inactive” in each case.
With `Nc1ccc(S(=O)(=O)Nc2ccc(Cl)nn2)cc1`, the call in assay [1], in assay [2] and in assay [4] was inactive. The Potency entry in assay [3] and in assay [5] was “inactive” in each case.
Turning to `CN1CCCCC1CCN1c2ccccc2Sc2ccc(S(C)=O)cc21` (stereo not given), the result in assay [1], in assay [2] and in assay [4] was inactive. Besides, the Potency result in assay [3] and in assay [5] was “inactive” throughout.
For `NC(=O)NC(=O)Cc1ccccc1`, the result in assay [1], in assay [2] and in assay [4] was inactive. For the same compound, the Potency result in assay [3] and in assay [5] was “inactive” each time.
Take `c1ccc(CN(CC2=NCCN2)c2ccccc2)cc1`: the outcome in assay [1], in assay [2] and in assay [4] was inactive. Also, the Potency result in assay [3] and in assay [5] was “inactive” in each case.
For the compound `Cc1cccc(C)c1NC(=O)CN(CC(=O)O)CC(=O)O`, the result in assay [1], in assay [2] and in assay [4] was inactive. Also, the Potency entry in assay [3] and in assay [5] was “inactive” in each case.
For the compound `CN(C)CCCO[C@@H]1[C@H]2OC(C)(C)O[C@H]2O[C@@H]1C(O)CO` (stereo not given in full), the compound was called inactive in assay [1], in assay [2] and in assay [4]. For the same compound, the activity, negative = inhibition in assay [3] was -7.27% [at 1.88 µM]. For the same compound, in assay [5], the Potency result was “inactive”.
With `CC(=O)NC(Cc1ccccc1)C(=O)O` (stereo not given), the compound was called inactive in assay [1], in assay [2] and in assay [4]. For the same compound, the Potency result in assay [3] and in assay [5] was “inactive” in each case.
As to `COc1ccc2cc1Oc1cc3c(cc1OC)CC[N+](C)(C)[C@H]3Cc1ccc(cc1)Oc1c(OC)c(OC)cc3c1[C@@H](C2)[N+](C)(C)CC3`, the result in assay [1], in assay [2] and in assay [4] was inactive. In addition, the Potency entry in assay [3] and in assay [5] was “inactive” each time.
Turning to `COc1ccc2cc1Oc1ccc(cc1)C[C@H]1c3c(cc4c(c3Oc3cc5c(cc3OC)CCN(C)[C@@H]5C2)OCO4)CCN1C`, the outcome in assay [1], in assay [2] and in assay [4] was inactive. Further, the activity, negative = inhibition in assay [3] was -13.6% [at 1.88 µM]. In assay [5], the Potency was 20.6 µM (active).
Consider `CCn1cc(C(=O)O)c(=O)c2cnc(N3CCNCC3)nc21`, for which the compound was classed as inactive in assay [1], in assay [2] and in assay [4]. Moreover, the Potency result in assay [3] and in assay [5] was “inactive” in each case.
With `CCCCCCCCCCCCCCCCCCOCC(O)CO` (stereo not given), the call in assay [1], in assay [2] and in assay [4] was inactive. For the same compound, the Potency result in assay [3] and in assay [5] was “inactive” in each case.
As to `C[C@]12CC[C@@H]3c4ccc(O)cc4CC[C@H]3[C@@H]1CC[C@@H]2OC(=O)CCC1CCCC1`, the outcome in assay [1], in assay [2] and in assay [4] was inactive. The Potency result in assay [3] was “inactive”. The Potency in assay [5] is 6.51 µM (active) and 8.2 µM (active).
As for `CN(C)CCN(Cc1ccccc1)c1ccccn1`, the result in assay [1], in assay [2] and in assay [4] was inactive. Also, the Potency entry in assay [3] and in assay [5] was “inactive” each time.
Turning to `NS(=O)(=O)c1cc2c(cc1C(F)(F)F)NC(Cc1ccccc1)NS2(=O)=O` (stereo not given), the outcome in assay [1], in assay [2] and in assay [4] was inactive. Also, the Potency result in assay [3] and in assay [5] was “inactive” in each case.
As to `Cc1ncc([N+](=O)[O-])n1CC(O)CCl` (stereo not given), the call in assay [1], in assay [2] and in assay [4] was inactive. The Potency entry in assay [3] and in assay [5] was “inactive” throughout.
As to `C[C@@H]1CC[C@@]2(OC1)O[C@H]1C[C@H]3[C@@H]4CC[C@H]5C[C@@H](O)CC[C@]5(C)[C@H]4CC(=O)[C@]3(C)[C@H]1[C@@H]2C`, the activity change, negative = inhibition is 4.72% [at 4.53 µM] in assay [1] and -4.08% [at 4.53 µM] in assay [2]. For the same compound, the Potency result in assay [3] and in assay [5] was “inactive” in each case. Also, the compound was called inactive in assay [4].
Turning to `O=C1O[C@H](CO)[C@@H](O)[C@H](O)[C@H]1O`, the result in assay [1], in assay [2] and in assay [4] was inactive. For the same compound, the Potency result in assay [3] and in assay [5] was “inactive” throughout.
On to `C[C@H]1O[C@H](O[C@H]2[C@H](O)[C@@H](O)[C@@H](O[C@H]3[C@H](O)[C@@H](O)[C@H](O)O[C@@H]3CO)O[C@@H]2CO)[C@H](O)[C@@H](O)[C@@H]1N[C@H]1C=C(CO)[C@@H](O)[C@H](O)[C@H]1O`, for which the outcome in assay [1], in assay [2] and in assay [4] was inactive. In addition, the Potency result in assay [3] and in assay [5] was “inactive” in each case.
With `O=C(Oc1ccccc1C(=O)O)c1ccccc1O`, the compound was called inactive in assay [1], in assay [2] and in assay [4]. The Potency entry in assay [3] and in assay [5] was “inactive” throughout.
As to `COc1ccc2c(c1)C(=O)N(CCc1ccc(S(=O)(=O)NC(=O)NC3CCCCC3)cc1)C(=O)C2(C)C`, the outcome in assay [1], in assay [2] and in assay [4] was inactive. Also, the Potency result in assay [3] and in assay [5] was “inactive” throughout.
On to `CCOc1nc2cccc(C(=O)O)c2n1Cc1ccc(-c2ccccc2-c2nn[nH]n2)cc1`, for which the result in assay [1], in assay [2] and in assay [4] was inactive. The Potency entry in assay [3] and in assay [5] was “inactive” throughout.
